Screening results: PubChem, National Center for Advancing Translational Sciences (NCATS)
Shown are actives, neighbours in structure and some others; about 12% of the full set was active somewhere.
BAZ2B inh: inhibitors of human BAZ2B bromodomain; Q9UIF8; AlphaScreen BAZ2B-H3K14Ac peptide displacement; Potency, µM (top dose mostly 114 µM), usual class: inhibitors; 360,000 tested, 4.4% active; AID 504333; also: nearly all actives have a fitted effect of over 60% in size
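Inhibition is scored as reduced AlphaScreen emission. The BAZ2B/b-H3(5-23)K14Ac complex (50 nM each) in PBS pH 7.4, 0.01% Tween-20 meets compound (up to 110 uM) for 30 min at RT before bead addition.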
PLK1 PBD inh: PLK1 (human) polo-box domain binding inhibition | Plk1 PBD binding of FITC phosphopeptide, fluorescence polarization | Potency, µM, usual class: inhibitors | 360,000 tested, 2.8% active; also: series mostly up to about 57 µM; nearly all actives have a fitted effect of over 65% in size
HP1b chromo inh: inhibitors of HP1-beta chromodomain binding to methylated histone tails | AlphaScreen HP1-beta / biotin-H3K9me3 peptide binding | Potency, µM (titrated, usually from 114 µM), actives largely listed as inhibitors | 390,000 tested, 0.56% active; also: nearly all actives have a fitted effect of over 70% in size
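HP1-beta protein (50 nM final) preincubated 30 min at room temperature with biotinylated H3(1-18)K9me3 peptide (50 nM) in PBS pH 7.4, 0.01% Tween-20, then compound added for 30 min. AlphaScreen streptavidin donor/nickel chelate acceptor beads (10 ug/mL final), 30 min dark, luminescence read.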
Sfp inh: Sfp phosphopantetheinyl transferase inhibition; Potency, µM, usual class: inhibitors; 310,000 tested, 3.5% active; Biochemical Sfp PPTase activity, qHTS;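 also: the enzyme is Sfp with the accession as filed and its product quenches rhodamine fluorescence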
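Fluorescence-quenching assay with 15 nM Sfp, 5 uM rhodamine-CoA and 12.5 uM BHQ-2-labelled ybbR peptide in pH 7.6 Hepes/MgCl2 buffer. Enzyme was pre-incubated with compound for 15 min at room temperature. Rate was taken from the 30-min fluorescence change (525/598 nm).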
JMJD2A Tudor: blocks the human JMJD2A Tudor domain; O75164; AlphaScreen JMJD2A-Tudor / H3K4me3 peptide binding; Potency, µM (top dose mostly 114 µM), actives largely listed as inhibitors; 390,000 tested, 4.4% active; AID 504339; also: nearly all actives have a fitted effect of over 50% in size
G9a block: G9a (human) methyltransferase inhibition. Q96KQ7. G9a H3K9 monomethylation, AlphaScreen, 2 h. Potency, µM (highest dose often 102 µM), hits mostly inhibitors. 350,000 tested, 8.8% active. AID 504332; also: nearly all actives have a fitted effect of over 75% in size
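Signal arises when biotinylated H3K9 peptide, once monomethylated, bridges streptavidin donor and antibody-captured acceptor beads. Enzyme at 20 nM was preincubated 15 min with test compounds; peptide 500 nM and SAM 20 uM then reacted for 2 h.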
Hits are given with their value; i = inactive; ? = inconclusive; nt = no result given; [ ] = dose if it differs, or a comment. Calls follow the shape of the dose curve; as a rule, active = well fitted curve in the direction sought with a large enough effect; inconclusive = small, poorly fitted or top-dose-only effect, or another doubt; inactive = no such curve, though single readings can be large; an effect the other way counts as inactive or inconclusive.

SMILES	BAZ2B inh	PLK1 PBD inh	HP1b chromo inh	Sfp inh	JMJD2A Tudor	G9a block
CCOC(=O)c1cc(-c2ccccc2)sc1NC(=O)CCN1C(=O)c2ccccc2C1=O	i	i	i	i	i	i
Cn1nnnc1SCC1=C(C(=O)O)N2C(=O)[C@@H](NC(=O)[C@@H](O)c3ccccc3)[C@@H]2SC1	nt	nt	nt	i	nt	?
CC1(OC(=O)C2CCCC2)C(=O)C=C2C=C(C3CC3)OC=C2C1=O (stereo unspecified)	nt	nt	nt	i	nt	nt
N#Cc1c2nc3ccccc3nc2n2cc(NC(=O)c3ccc(F)cc3)ccc12	?	i	i	?	18µM	3.2µM
Cc1c(NC(=O)c2ccc(Cl)nc2)cccc1-c1nc2cccnc2s1	i	i	i	i	i	i
O=C(O)c1ccc(CSc2nc3ccccc3c(=O)n2-c2ccccc2)cc1	i	i	i	i	i	i
Cc1ccc(C)c(OCC(=O)Nc2ccccc2C(=O)N2CCOCC2)c1	i	i	i	i	i	89µM
CCOC(=O)c1cc2c(ccn2C)n1CC(=O)N1CCC(Cc2ccccc2)CC1	25µM	i	?	i	35µM	40µM
CCOc1ccc(NC(=O)c2cc3sc(Cl)cc3n2CC)cc1	i	nt	i	nt	i	i
Cc1cc(C)c(OCC(=O)Nc2cc(C(=O)O)cc(C(=O)O)c2)cc1C	i	i	i	i	i	i
COC(=O)c1cc2oc3ccccc3c2n1Cc1ccc(C)cc1	i	nt	i	nt	i	i
O=C(O/N=C(\c1ccccc1)c1ccccn1)c1ccc(Cl)c(Cl)c1	i	i	i	i	i	3.55µM
C#CCOCCOCCOCCNc1nc(N2CCN(C(=O)Cn3cc(CCCN=C(N)N)nn3)CC2)nc(N2CCN(C(=O)Cn3cc(CCCN=C(N)N)nn3)CC2)n1	?	nt	nt	i	nt	25.1µM
COc1ccc(CCNC(=O)c2cccc(-n3c(C)nc4cccnc43)c2)cc1OC	i	nt	i	nt	i	i
CCc1ccccc1-n1c(SCC(=O)Nc2ccc(C)cc2)nc2n[nH]c(C)c2c1=N	i	nt	i	nt	i	i
O=C(Nc1nnc(-c2ccc(F)cc2)o1)c1cccc([N+](=O)[O-])c1	?	i	i	i	i	i
O=C1C=C(c2ccc3c(c2)oc2ccccc23)C[C@@H](c2ccc3c(c2)OCO3)C1	i	i	i	nt	i	i[0.501 µM]
CC1CN(c2ccc(NC(=S)Nc3ccc(N4CC(C)OC(C)C4)cc3)cc2)CC(C)O1 (stereo unspecified)	i	i	i	i	i	45µM
c1cc(CN2CCCNCCNCCCNCC2)ccc1CN1CCCNCCNCCCNCC1	nt	nt	nt	i	nt	nt
CC#CCN1c2ccccc2[C@]23C[C@@H](C(=O)OC)N(S(=O)(=O)c4cccs4)C2=NC(C(=O)OC)=C(C(=O)OC)[C@H]13	nt	nt	nt	i	nt	nt
Cc1ccc(-c2nc(CCNC(=O)C(=O)Nc3ccc(F)cc3F)cs2)cc1	i	nt	i	nt	i	i
BrC(=C\c1ccccc1)/C=N/N1CCN(c2ccccn2)CC1	79.4µM	i	i	i	i	28.2µM
O=C(NCc1ccco1)C1CCN(Cc2ccc(F)cc2)CC1	50.1µM	i	?	i	50.1µM	31.6µM
CCNC(=S)NS(=O)(=O)c1ccc(C)cc1	i	i	i	?	i	31.6µM
CCOc1cc(S(=O)(=O)n2ccnc2)ccc1Cl	79µM	i	i	i	i	?
SMILES	BAZ2B inh	PLK1 PBD inh	HP1b chromo inh	Sfp inh	JMJD2A Tudor	G9a block
O=C(CCc1nc2ccccc2c(=O)[nH]1)Nc1ccc(N2CCCCC2)cc1	?	i	i	i	i	i
CCCn1c(N)c(C(=O)CSc2nc(C)cs2)c(=O)[nH]c1=O	i	i	i	i	i	i
COc1ccc(N2CCN(C(c3cccs3)C(C)NC(=O)c3ccco3)CC2)cc1 (stereo unspecified)	?	i	i	i	?	3.5µM
CC(C)(C)c1ccc(C2=NC(C)(C)N(CC(=O)Nc3ccc(F)c(F)c3)C2=O)cc1	i	nt	i	nt	i	i
Cc1ccnc(NS(=O)(=O)c2ccc(NC(=O)C3COc4ccccc4O3)cc2)n1 (stereo unspecified)	i	7.5µM	?	i	18µM	i
N#CC(=C(O)COC(=O)CCC1CCCCC1)c1nc2ccccc2[nH]1	nt	i	i	nt	i	nt
CCCCN(CCCNC(=S)NCCCc1cnc[nH]1)c1ccc(Br)cn1	nt	nt	nt	nt	50µM	nt
O=C(CSc1nnc(-c2cccs2)n1-c1ccccc1)c1ccc2c(c1)OCCO2	i	i	i	i	i	40µM
CCc1nnc(NC(=O)CSc2nnc(COc3cccc(C)c3)o2)s1	i	i	i	?	i	?
CCOCCCNCc1c(Cl)cccc1Cl	?	i	?	?	5µM	?
Cn1c(-c2ccccc2)n[nH]c1=S	i	i	i	i	22µM	nt
Nc1nccc(-c2nn(-c3ccc(Cl)cc3)ccc2=O)n1	i	i	i	i	i	nt
O=C1CC(c2ccccc2)n2nc(NC(=O)c3ccccn3)nc2N1 (stereo unspecified)	i	i	i	?	7.9µM	i
CN(CC(O)COCc1ccccc1F)C1CCCCC1 (stereo unspecified)	i	i	i	i	i	i[12.7 µM]
Oc1c(C=C2N=c3ccccc3=N2)sc(=S)n1-c1ccccc1	i	i	i	79.4µM	i	i
CCc1ccc(-c2cn3c(n2)SCC3)cc1	?	?	i	i	i	44.7µM
O=C(Nc1ccc(F)cc1F)c1cncc(Br)c1	i	i	i	i	i	i[12.7 µM]
CCc1nnc(SCC(=O)Nc2ccc(N3CCOCC3)cc2)o1	i	i	i	i	i	i[12.7 µM]
CC(C)(C)c1ccc(NC(=O)c2ccccc2)c([N+](=O)[O-])c1	?	i	?	i	50µM	?
COc1ccccc1N1CCN(/N=C/c2ccc(O)c(O)c2)CC1	50µM	i	28µM	22µM	22µM	i[12.7 µM]
CC1CCc2[nH]c3ccc(C(=O)N(C)CC(=O)Nc4ccc(F)cc4)cc3c2C1 (stereo unspecified)	?	i	?	i	?	?
CCOc1ccc2nc(N(Cc3cccnc3)C(=O)c3ccc4c(c3)OCCO4)sc2c1	i	nt	i	nt	i	i
CC1=NOC(=O)/C1=C\c1ccc(-c2ccc(Br)cc2C(=O)O)o1	?	2.67µM	i	?	i	nt
O=c1cc(CN2CCN(Cc3ccccc3)CC2)c2cc(Cl)ccc2o1	i	i	i	i	i	45µM
CCc1ccc(N=CC2=C(O)CC(c3ccco3)CC2=O)cc1 (stereo unspecified)	i	i	i	79.4µM	i	?
Cn1c(=S)c2[nH]c(SCCN)nc2n(C)c1=O	nt	27µM	i	nt	1.1µM	nt
CC(=O)OCON[N+]([O-])=NC(C)C	nt	nt	i	i	?	nt
CN1/C(=C\C(=S)NC(=O)c2ccc([N+](=O)[O-])cc2)C(C)(C)c2ccccc21	?	i	?	?	50µM	45µM
COc1ccc2c(c1)c1nnc(SC(C)C)nc1n2C	nt	nt	i	nt	i	nt
